The entries come from a sample that favours hits as a whole.
Shiga toxin inh: inhibitors of Shiga toxin in Vero cells | Vero cells, Shiga toxin protein synthesis inhibition reporter | inhibition, % at 38.7 µM | 9.2% of 290,000 active | AID 2315; in the data active = inhibition mostly above about 28%, no sharp cut-off; inactive = mostly below about 43%; also: 0% is about no effect
Vaccinia Venus: vaccinia inhibition (Venus reporter); Vaccinia virus Venus reporter expression, fluorescence; Potency, µM (highest dose often 36.5 µM), for inactives: at the highest dose activity change, negative = inhibition, most hits filed as inhibitors; 0.46% of 330,000 active; AID 720580; calls by dose curve; tested in A549 cells; also: potency is read from the fitted curve at half-maximal effect; % is scaled to controls: 0 for no effect and ±100 for the full control effect; nearly all actives have a fitted effect of over 30% in size
Marburg entry inh: Marburg virus entry inhibition. Marburg virus pseudotyped entry inhibition, cell reporter. Potency, µM (series often up to 37.8 µM), for the others: at the top dose activity change, negative = inhibition, most hits filed as inhibitors. 1.8% of 300,000 active; calls by dose curve; tested in HEK293 cells; also: potency is read from the fitted curve at half-maximal effect; % is scaled to controls: 0 for no effect and ±100 for the full control effect
Lassa entry inh: inhibitors of Lassa virus binding or cell entry | AID 540256 | Potency, µM (highest dose often 37.9 µM), inactives show at the top dose activity change, negative = inhibition, most hits filed as inhibitors | 1.2% of 300,000 active | Lassa virus pseudotype entry inhibition, cell reporter; calls by dose curve; tested in HEK293 cells; also: potency is read from the fitted curve at half-maximal effect; % is scaled to controls: 0 for no effect and ±100 for the full control effect; nearly all actives have a fitted effect of over 50% in size
Cycloheximide cs: affects cycloheximide protein synthesis inhibition readout, counter-screen; cell reporter, cycloheximide protein synthesis inhibition counterscreen; max response, %; 12% of 300,000 active; in the data active = max response mostly above about 13%, no sharp cut-off; inactive = mostly below about 14%; also: read at 38.3 µM for the half of the compounds with a filed dose; 0% is about no effect
VACV mCherry inh: vaccinia inhibition (mCherry reporter); Vaccinia virus mCherry reporter infection, fluorescence; Potency, µM (titrated, usually from 36.5 µM), for inactives: top-dose activity change, negative = inhibition, actives largely listed as inhibitors; 0.63% of 310,000 active; calls by dose curve; tested in A549 cells; also: potency is read from the fitted curve at half-maximal effect; % is scaled to controls: 0 for no effect and ±100 for the full control effect; nearly all actives have a fitted effect of over 35% in size
Numbers without * were called inactive; i = inactive; ? = inconclusive; · = not tested or not shown; + = active, no number; [ ] = dose if it differs, or a comment.

SMILES | Shiga toxin inh | Vaccinia Venus | Marburg entry inh | Lassa entry inh | Cycloheximide cs | VACV mCherry inh
CC(Oc1ccc(Cl)cc1)C(=O)Nc1ccccc1N1CCOCC1 (configuration not stated) | · | -6.6% | 12.6µM* | ? | · | -12.4%
Cc1ccc(S(=O)(=O)NCCC(=O)Nc2ncccc2O)cc1C | · | -13.8% | ? | 21.2% | · | -18.8%
CN(C)S(=O)(=O)c1ccc(C(=O)Oc2ccccc2)cc1 | 4.7 | -18.4% | -30.0% | 4.9% | -2.1 | ·
Cn1c(/C(C#N)=C/c2ccc(O)cc2)nc2ccccc21 | 46.9* | · | · | · | 50.1* | ·
O=C(Nc1ccccc1)Nc1nnc(-c2ccccc2)o1 | 0.8 | · | -9.3% | -3.7% | 5.8 | ·
COc1ccc(OCCCn2c(=O)oc3ccccc32)cc1 | -5.9 | 9.3% | 8.0% | 21.6% | 18.8* | 7.6%
Clc1ccc(-n2nnnc2-c2ccno2)cc1 | 4.5 | -1.1% | 20.8%[46.1 µM] | 6.5%[46.1 µM] | -0.9 | -8.8%
COc1ccc(C(OCC(O)CNC(C)c2ccccc2)c2ccc(OC)cc2)cc1 (configuration not stated) | 7.0 | -26.6% | 3.55µM* | ? | -3.8 | ?
COc1ccnc(CSC(N)=Nc2ccccc2C(F)(F)F)c1 | 22.0* | -10.3% | 2.0% | 10.3% | 14.7 | -6.1%
CCCN1CNc2c(c(=O)[nH]c(=S)n2CCc2cccc(C)c2C)C1 | · | -7.6% | · | · | · | i
O=C(CCS(=O)(=O)c1ccccc1)Nc1nc2ccc(F)cc2s1 | · | ? | -9.7% | -8.4% | · | ?
Cc1ccc(C(=O)COC(=O)c2cn3ccccc3n2)cc1 | i | · | · | · | 42.2* | ·
CC(Oc1cccc2ccccc12)C(=O)N/N=C/c1cccnc1 (configuration not stated) | -6.5 | · | · | · | -2.2 | ·
O=C(CCCOc1ccccc1)Nc1ccc(Cl)c(S(=O)(=O)N2CCOCC2)c1 | · | -27.5% | ? | 17.8µM* | · | -12.2%
C=CCN1c2ccccc2[C@]23CCC(=O)N(Cc4ccco4)C2=NC(C(=O)OC)=C(C(=O)OC)[C@H]13 | · | · | -1.4%[14.2 µM] | · | · | ·
O=S(=O)(NCc1ccccc1)c1ccc(Br)c2nsnc12 | 7.1 | -2.5% | 1.5%[46.1 µM] | 11.3% | 5.3 | 6.3%
Cc1ccc(-c2nc3ccccn3c2Nc2ccc3c(c2)OCO3)o1 | · | -5.2% | -9.5%[46.1 µM] | 28.2%[46.1 µM] | · | -18.5%
CS(=O)(=O)N(CCc1ccccc1)CC(=O)Nc1ccc2c(c1)OCO2 | -11.3 | · | 0.4% | 7.0% | 7.5 | ·
CC(=O)c1sc(NC(=O)c2ccccc2F)nc1C | 43.0* | -11.7% | · | · | 28.4* | i
CCC1CN(C(=O)Nc2ccc(C)cc2)c2cc(C)ccc2O1 (configuration not stated) | 21.2 | -15.2% | 11.2µM* | ? | 12.0* | -8.0%
Cc1ccc(/C=C(\C#N)C(=O)NCC2CCCO2)o1 (configuration not stated) | 29.6 | · | 17.9% | 9.7% | 1.2 | ·
CO[C@H]1C([C@@]2(C)O[C@@H]2CC=C(C)C)[C@]2(CC[C@H]1OC(=O)/C=C/C=C/C=C/C=C/C(=O)O)CO2 (some centres not stated) | -6.9 | · | · | · | 12.8 | ·
COc1ccc(C(=O)Nn2cnc3ccccc3c2=O)c(OC)c1 | 39.0* | · | 0.9% | · | 25.6* | ·
Cc1[nH]c(=O)[nH]c(=O)c1S(=O)(=O)N1CCN(c2ccccc2Cl)CC1 | · | -11.7% | · | 16.4%[46.1 µM] | · | -9.8%
Cc1ccc(NC(=O)Nc2ccc3c(c2)OCO3)cc1F | 90.4* | · | · | · | 72.9* | ·
SMILES | Shiga toxin inh | Vaccinia Venus | Marburg entry inh | Lassa entry inh | Cycloheximide cs | VACV mCherry inh
CCOc1ccc(/C(O)=C2/C(=O)C(=O)N(CCOCCO)C2c2cccnc2)cc1 (configuration not stated) | -5.8 | -12.8% | 2.6% | -0.3% | 1.9 | ·
CC(C1CC2CCC1C2)n1c(COc2ccccc2F)nnc1SCC(N)=O (configuration not stated) | -25.6 | -0.8% | ? | -0.4% | -2.1 | ·
O=C(Nc1ccccc1Cl)ON=C1c2ccccc2-c2ccccc21 | 44.5* | -24.0% | ? | 26.2% | 23.2* | -22.1%
O=C(NNC(=S)NC(=O)c1sc2ccccc2c1Cl)c1ccc(Cl)cc1 | 11.6 | -9.7% | ? | -19.5% | 13.7* | -17.7%
COc1ccc2c(c1)C(c1ccc(C)o1)=NNC(c1cccnc1)=N2 | 12.1 | -7.4% | ? | ? | 0.8 | -16.5%
CCOC(=O)C1CCCN(C(=O)c2ccccc2NC(=O)c2nsc3ccccc23)C1 (configuration not stated) | · | -8.1% | · | ? | · | i
COC1=C[C@H](C(=O)N[C@H]2CCCC[C@H]2NC(C)=O)[C@@]2(C)Cc3ccccc3[C@@H]2CC1=O | · | · | -12.3%[14.2 µM] | · | · | ·
Cc1noc(C)c1-c1ccc2ncnc(NCc3ccc(Br)cc3)c2c1 | 27.5 | · | · | · | 27.0 | ·
COc1ccc(COC(=O)N/C=C/c2ccco2)cc1 | 20.4 | 1.3% | 2.4%[46.1 µM] | 1.16µM* | -1.8 | i
CCOc1ccc(CCNc2ncnc3onc(-c4ccc(Cl)cc4)c23)cc1OCC | · | -8.8% | 7.94µM* | ? | · | -9.8%
CCN1C(=NCc2ccc(OC)cc2)NC(c2cccc(F)c2)C(C(=O)OC)=C1C (configuration not stated) | · | · | 2.4%[14.2 µM] | · | · | ·
COc1cc(/C=C(/C(=O)c2cccs2)c2nc3ccccc3[nH]2)ccc1O | 110.8* | · | 4.11µM* | ? | 65.7* | ·
COCC=CC1=CC2=CC(=O)C(C)(OC(=O)c3cnc4ccccc4n3)C(=O)C2=CN1Cc1ccccc1 (configuration not stated) | · | · | 18.6%[14.2 µM] | · | · | ·
COc1ccc(-c2ccc(SCC(=O)N3CC(=O)Nc4ccccc43)nn2)cc1 | 35.0* | -14.2% | ? | ? | 21.2* | -7.8%
O=C(c1cc2ccccc2oc1=O)N(Cc1ccco1)C1CCS(=O)(=O)C1 (configuration not stated) | 35.5 | -10.0% | 9.2% | 28.9% | 29.4* | -8.4%[1.46 µM]
COc1ccc(C)cc1NC(=O)C(OC(=O)CNC(=O)c1ccc(Br)cc1)c1ccccc1 (configuration not stated) | 10.2 | -12.6% | 1.7% | 1.7% | 12.3* | -4.4%
C=CCCc1ccc(C#N)c(SCc2c(C(=O)OCC)c3cc(OC(C)=O)c(Br)cc3n2C)n1 | -2.9 | -3.7% | ? | 7.94µM* | -2.7 | i
Cc1ccc(C(=O)C(NC(=O)c2ccco2)N2CCOCC2)cc1 (configuration not stated) | 53.1* | -5.5% | -2.1% | -19.1% | 39.5* | -4.4%
CCN(CC)C(=O)COC(=O)c1ccc(C)c(NC(=O)c2ccco2)c1 | 21.3 | -1.4% | -7.4%[46.1 µM] | 16.4%[46.1 µM] | 6.4 | i
COc1ccc(CCNC(=O)c2ccc3c(c2)N(Cc2ccc(F)cc2)C(=O)c2ccccc2S3(=O)=O)cc1OC | · | -5.1% | 10µM* | -27.4%[46.1 µM] | · | -16.8%
COc1ccc(C(=O)N=c2sc3ccccc3n2C)cc1OC | 32.2 | -8.0% | ? | -7.1%[46.1 µM] | 19.6 | i
Cc1ccc(C(=O)N2CCC(C(=O)NC3CCCCCC3)CC2)cc1 | 55.7 | -10.4% | 2.8%[46.1 µM] | 9.9%[46.1 µM] | 27.6* | -8.5%
Cc1cccc(/C=N/NC(=O)c2cccc(Cl)c2)n1 | 45.6 | -16.7% | 1.4%[46.1 µM] | 19.4% | 16.3* | ?

Bioassay records (PubChem)
